This is an account of results in publication PMC4552634, “A New Set of Chemical Starting Points with Plasmodium falciparum Transmission-Blocking Potential for Antimalarial Drug Discovery” (PLoS ONE, 2015).

One may read the % Inhibition as the change of the read-out against control, counted positive when it falls.

Each structure is given as a SMILES string. Among all 13,000 compounds or so, about 3,200 (25%) showed an effect of 50% or more. The list shows a part of the results.

This test concerns P. falciparum stage V gametocytes. More on the design: BacTiter-Glo ATP luminescence viability of purified stage V gametocytes in 384-well plates, per cent inhibition versus DMSO. As to conditions: 48 h, 5 µM; inhibitor.
`COCCNCc1nc(-c2ccc3c(Nc4ccc(F)c(O)c4)ccnc3c2)cs1` [TCMDC-138411]: the “% Inhibition” value stood at 27.64%. With `Cc1cc(NC(=O)c2cc(Br)ccc2Cl)n(-c2nc(C)c(C)c(=O)[nH]2)n1` [TCMDC-124938], the “% Inhibition” value worked out at 58.54%.

With `CC(C)N1CCC(NC(=O)N2CCCN(c3ncnc4cc(-c5ccccc5)sc34)CC2)CC1` [TCMDC-134391], the “% Inhibition” value is on record as 65.6%. On to `CN1CCc2ccc(NC(=O)Nc3ccc(Cl)c(Cl)c3)cc2C1` [TCMDC-133728], for which the “% Inhibition” value turned out to be 0.1652%. In the case of `Cn1cncc1C(=O)Nc1cccc(-c2cccc(-c3nc4ccc(C(F)(F)F)cc4[nH]3)c2)c1` [TCMDC-137061] it was 89.86%; in that of `CSc1nccc(-c2ccc3ccnc(N)c3c2)n1` [TCMDC-136641], 63.58%. Consider `O=C1COc2ccccc2N1CCN1CCC(NCc2ccc(-c3cccs3)cc2)CC1` [TCMDC-135135], for which the “% Inhibition” value turned out to be -33.37%. The figure for `Cc1[nH]c(C)c(-c2ccc(-c3ccc4c(c3)OCO4)nc2)c(=O)c1Br` [TCMDC-136161] is 79.48%. Consider `O=S(=O)(Nc1cccc(CCN2CCC(N3CCCCC3)CC2)c1)c1cccc(C(F)(F)F)c1` [TCMDC-134086], for which the “% Inhibition” value was 60.6%. With `Cc1ccc(NC(=O)C2CCC2)cc1-c1ccc(C(=O)NCC2CC2)cc1` [TCMDC-138709], the “% Inhibition” value is reported as -25.69%. In the case of `CN(CCCN(C)c1cc(NC(=O)c2ccc(F)cc2)ccn1)Cc1cccc(O)c1` [TCMDC-134954] it was -6.57%; in that of `COc1ccccc1C1CCN(C2CCC(NC(=O)/C=C/c3ccc(C(F)(F)F)cc3)CC2)CC1` (stereo not drawn) [TCMDC-133487], 28.53%. The figure for `COc1ccc(N2CCN(CCCCNC(=O)c3ccc(NC(=O)c4cc(Cl)cc(Cl)c4)cc3)CC2)c(OC)c1` [TCMDC-138158] is -3.672%; for `CN1CCN(CC(=O)Nc2ccc(-c3ccc(-c4nc5ccccc5[nH]4)cc3)cc2)CC1` [TCMDC-136979] it is -9.366%. In the case of `O=C(Cc1cnc[nH]1)Nc1cccc(-c2ccc(-c3nc4ccc(C(F)(F)F)cc4[nH]3)cc2)c1` [TCMDC-136952] it was -24.24%.

`C=CCc1cc(Cc2cnc(N)nc2N)c2ccc(C)nc2c1O` [TCMDC-137628]: the “% Inhibition” value stood at -3.473%.

With `O=C(NCCCCN1CCC(c2ccc3ccccc3c2O)CC1)c1ccc(-c2ccc(Cl)cc2)cc1` [TCMDC-138663], the “% Inhibition” value amounted to 108.9%. Consider `Cc1cccc2c(/C=C/C(=O)NC3CCC(CCN4CCc5ccc(C#N)cc5CC4)CC3)c[nH]c12` (stereo not drawn) [TCMDC-139665], for which the “% Inhibition” value is 43.65%. In the case of `O=C(Nc1cc(C(F)(F)F)ccc1N1CCOCC1)C(Cl)(Cl)Cl` [TCMDC-123707] it was 15.78%.

On to `COc1nc2c(N3CCN(CCNCc4ccc5c(n4)NC(=O)CS5)CC3)ccnc2cc1F` [TCMDC-135193], for which the “% Inhibition” value is on record as -2.167%.

Regarding `O=C(Nc1ccccc1)OCCOc1ccc(CC2SC(=O)NC2=O)cc1` (stereo not drawn) [TCMDC-131642], the “% Inhibition” value worked out at 13.3%. In the case of `COc1ccc(C=NNc2nc3ccccc3[nH]2)cc1O` [TCMDC-124104] it was -79.21%; in that of `Fc1ccc(-c2csc3ncnc(Cl)c23)cc1` [TCMDC-125317], 5.052%. As to `NS(=O)(=O)NCCCN1CCN(c2ccccc2)CC1` [TCMDC-141997], the “% Inhibition” value is listed as 27.05%. For `N#Cc1c(N2CCN(c3ccc(F)cc3)CC2)nc(N)c2c(N)nc3c(c12)CC(=O)N3C1CC1` [TCMDC-124490], the “% Inhibition” value is 43.84%. In the case of `CNCCNCc1cccc(-c2ccc(-c3nc4ccc(C(F)(F)F)cc4[nH]3)cc2)c1` [TCMDC-132834] it was 79.7%. `O=S(=O)(Nc1ccc(CCN2CCCCC2CCN2CCCC2)cc1)c1cccc2cccnc12` (stereo not drawn) [TCMDC-134096]: the “% Inhibition” value was found to be 43.66%. As for `Cc1cccc2[nH]c(-c3cccc(-c4ccc(NC(=O)C(C)CN5CCOCC5)cc4)c3)nc12` (stereo not drawn) [TCMDC-137138], the “% Inhibition” value stood at 85.59%. In the case of `CN(Cc1ccc(NC(=O)CCC2CCN(C(=O)/C=C/c3ccc(Cl)c(Cl)c3)CC2)cc1)C1CCOCC1` [TCMDC-140515] it was 8.343%.

On to `Cc1cccc(-n2c(Nc3ccc(C)c(Cl)c3)nc3ccc(S(=O)(=O)NC(C)C(C)C)cc32)c1` (stereo not drawn) [TCMDC-136234], for which the “% Inhibition” value is -15.02%. On to `CCOC(=O)N1CCN(C(=O)Nc2ccc(Cl)cc2)CC1` [TCMDC-125820], for which the “% Inhibition” value is reported as -28.23%. In the case of `CS(=O)(=O)NCCCNCc1cccc(-c2ccc(-c3nc4ccccc4[nH]3)s2)c1.O=C(O)C(F)(F)F` [TCMDC-133088] it was 4.156%; in that of `CN(c1cc(NC(=O)c2cccs2)ccn1)C1CCN(Cc2ccccc2)CC1` [TCMDC-135006], 1.42%. The figure for `O=C(Nc1ccc2nccc(N3CCN4CCC[C@H]4C3)c2c1)c1ccc(Cl)c(Cl)c1` [TCMDC-139628] is 19.58%; for `CCn1c(CN2CCN(Cc3ccccc3)CC2)nc2cc(NC(=O)c3cccs3)ccc21` [TCMDC-125164] it is 1.939%; for `CCCOc1cccc(C(=O)N[C@@H](Cc2ccccc2)[C@H](O)CNCc2cccc(OC)c2)c1` [TCMDC-136707] it is 12.44%.

Take `FC(F)(F)c1ccc2[nH]c(-c3cccc(-c4cccc(CNCc5cnn(-c6ccccc6)n5)c4)c3)nc2c1.O=C(O)C(F)(F)F` [TCMDC-132966]: the “% Inhibition” value turned out to be -44.07%.

For `O=C(Nc1cccc(C(F)(F)F)c1)N1CCOC(CCN2CCC(c3ccccc3)CC2)(c2ccc(Cl)c(Cl)c2)C1` (stereo not drawn) [TCMDC-135345], the “% Inhibition” value is reported as -74.75%.

With `CC1CCc2c(C(=O)N3CCc4ccccc4C3)csc2C1` (stereo not drawn) [TCMDC-123624], the “% Inhibition” value is 13.04%. As for `CC(=O)Nc1cccc(C(=O)Nc2ccc(-c3cccc(-c4nc5ccc(C(F)(F)F)cc5[nH]4)c3)cc2)c1` [TCMDC-132140], the “% Inhibition” value was found to be -29.21%.

For `COc1ccc2nccc([C@@H](O)CN3CCC(NCc4ccc5c(c4)N(C)C(=O)CO5)CC3)c2c1` [TCMDC-141093], the “% Inhibition” value is -7.365%. In the case of `CCCCC([C@@H](Cc1ccc2ccccc2c1)C(=O)N[C@H](C(=O)NC)C(C)(C)C)N(O)C=O` (stereo partly drawn) [TCMDC-140405] it was 29.38%; in that of `Cc1cc(N[C@@H](CC(C)C)C(=O)NC2CCCC2)nc(NCC2CCCCC2)n1` [TCMDC-134936], -32.07%; in that of `COC(=O)c1ccc2nc(-c3ccc(C(=O)NCc4ccc(Cl)c(Cl)c4)cc3)[nH]c2c1` [TCMDC-140445], 73.87%. The figure for `Cc1nc(Nc2ccc(F)cc2)nc(N2CCc3ccccc3C2C)c1CO` (stereo not drawn) [TCMDC-141074] is -64.94%; for `Fc1cccc(COc2ccc(Nc3ncnc4sc(C#CCNC5CCCC5)cc34)cc2Cl)c1` [TCMDC-138786] it is -17.57%.

Regarding `CCOc1ccc(-c2nonc2NC(=O)c2ccco2)cc1OCC` [TCMDC-125197], the “% Inhibition” value stood at 3.347%. With `c1ccc(-c2cc(NCCCCNc3cc(-c4ccccc4)nc4ccccc34)c3ccccc3n2)cc1` [TCMDC-137738], the “% Inhibition” value was 98.03%. The figure for `CCN(CC)CCNC(=O)c1ccc(Nc2ncc([N+](=O)[O-])c(Nc3ccccc3OC)n2)cc1` [TCMDC-138727] is 73.19%; for `CC(=O)Nc1ccc(CN2CCC(CNC(=O)c3cc(-c4cccc(Cl)c4)cs3)C2)cc1` (stereo not drawn) [TCMDC-134457] it is -3.132%. In the case of `Cc1ccc2nc3ccccc3c(NCCN3CCN(C)CC3)c2c1` [TCMDC-138018], the “% Inhibition” value stood at 95.43%. The figure for `CCOc1cc(OCC)c2ccccc2c1CNCCCCCCNCc1c(OCC)cc(OCC)c2ccccc12` [TCMDC-137982] is 121.9%; for `COc1ccc(-c2cnc3[nH]cc(-c4ccc(CCC(=O)O)cc4)c3c2)cn1` [TCMDC-136240] it is 35.75%; for `Cc1ccccc1N1CCN(c2ccc(C(=O)Nc3ccccc3)cn2)CC1` [TCMDC-134582] it is 6.226%. In the case of `CCn1c(-c2nonc2N)nc2cnc(Oc3cccc(NC(=O)c4ccc(OCCN5CCCCC5)cc4)c3)cc21` [TCMDC-135778] it was -14.59%. The figure for `C[C@@H](NC(=O)NC(CCN1CCC2(CC1)CN(S(C)(=O)=O)c1ccccc12)c1ccc(Cl)c(Cl)c1)c1ccccc1` (stereo partly drawn) [TCMDC-141767] is 25.06%. In the case of `CCCCOC(=O)c1ccc(Nc2cc(C)nc3ccc(OC)cc23)cc1` [TCMDC-124192], the “% Inhibition” value was 8.663%. The figure for `Oc1ccc(CCNCCCCCCNCCc2ccc(Cl)c3ccccc23)cc1O` [TCMDC-131271] is 123.4%; for `Cc1nc(N=C(N)N)nc2ccc(C(C)(C)C)cc12` [TCMDC-137936] it is -23.7%; for `NC1CCN(Cc2ccc(-c3cccc(-c4nc5ccccc5[nH]4)c3)cc2)C1` (stereo not drawn) [TCMDC-133879] it is 58.35%.

In the case of `Cc1ccc2sc(N(CCCn3ccnc3)C(=O)c3ccco3)nc2c1C` [TCMDC-124922], the “% Inhibition” value was 21.61%.

With `COc1ccc(NC(=O)Nc2ccc(-c3ccccc3)cc2)cc1Cn1cnc(N2CCCNCC2)cc1=O` [TCMDC-134316], the “% Inhibition” value was 22.91%. On to `Cc1cc(N)c2cc(NC(=O)/C=C/c3ccccc3Cl)ccc2n1` [TCMDC-139459], for which the “% Inhibition” value was determined as 113.2%.

Regarding `O=C(Nc1cccc(C(F)(F)F)c1)c1cccc(S(=O)(=O)NCC2CCCN2CC2CCCCC2)c1` (stereo not drawn) [TCMDC-133687], the “% Inhibition” value is recorded as -58.72%. The figure for `COCCNCc1ncsc1-c1ccc2c(Nc3cc(O)ccc3C)ccnc2c1` [TCMDC-138465] is -33.69%; for `Cc1cccc(N2CCN(C3CCC(NC(=O)c4cc5ccccc5[nH]4)CC3)CC2)c1C` (stereo not drawn) [TCMDC-132891] it is -4.538%; for `CCCCNC[C@@H](O)[C@H](Cc1ccccc1)NC(=O)c1cc2c3c(c1)c(CC)cn3CCS(=O)(=O)N2C` [TCMDC-135802] it is 53.96%. The figure for `CC(C)CCCC(C)(C)NC[C@@H](O)[C@H](Cc1ccccc1)NC(=O)c1cccc(OCC2CC2)c1` [TCMDC-136556] is 100.1%; for `CCCCCCCN1CC[C@@H](CCCc2ccnc3ccc(OC)cc23)[C@@H](CNC)C1` [TCMDC-139875] it is 105.4%; for `CN1CCC(C(=O)Nc2cccc(-c3ccc(-c4nc5ccccc5[nH]4)cc3)c2)CC1` [TCMDC-132186] it is -0.3438%. `COc1cccc(C2CCCN(CCCCNC(=O)c3ccc(NC(=O)c4ccc(Cl)cc4)cc3)C2)c1` (stereo not drawn) [TCMDC-138283]: the “% Inhibition” value was 16.5%.

In the case of `COc1cccc(C(=O)C2CC2CN2CC=C(c3c[nH]c4ccc(OC)nc34)CC2)c1` (stereo not drawn) [TCMDC-136875], the “% Inhibition” value is 11.19%.
